Among the data in PubChem BioAssay AID651601 (Sanford-Burnham Center for Chemical Genomics, 2012) are outcome values, retold here.

Calls of active or inactive are those of the source.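 How the source made its calls: active means CXCR6 mean IC50 below 15 µM, and neither CCR6 nor CXCR5 mean IC50 under five times that; inactive means the rest.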

The target of this test is C-C chemokine receptor type 6 (Homo sapiens) (UniProt P51684). Briefly: chemokine receptor panel antagonism: CCR6, CXCR5, CXCR6, profiling panel, selectivity assay for CXCR6 antagonist project, cell-based, CHO-K1 PathHunter beta-arrestin, luminescence (AID 651601). The settings on record: antagonist mode, mean of runs.
Chain of C-C chemokine receptor type 6 (Homo sapiens) (P51684 whole entry, looked up): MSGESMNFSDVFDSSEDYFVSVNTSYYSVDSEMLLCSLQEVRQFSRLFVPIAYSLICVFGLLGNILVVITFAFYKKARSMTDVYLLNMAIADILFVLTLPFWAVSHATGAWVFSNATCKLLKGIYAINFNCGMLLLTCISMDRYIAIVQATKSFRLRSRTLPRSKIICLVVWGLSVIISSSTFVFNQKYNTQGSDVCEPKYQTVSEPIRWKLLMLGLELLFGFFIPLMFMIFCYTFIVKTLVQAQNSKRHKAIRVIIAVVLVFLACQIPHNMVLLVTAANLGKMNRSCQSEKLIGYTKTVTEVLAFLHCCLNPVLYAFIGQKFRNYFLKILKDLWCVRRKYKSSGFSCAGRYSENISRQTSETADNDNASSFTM
For `COc1cccc(C(=O)NC2CC3CCCC(C2)N3CC(=O)Nc2ccccc2C(F)(F)F)c1` (stereo unspecified), the compound was called inactive.

Consider `CN(C)c1ccc(NC(=O)CN2C3CCCC2CC(NC(=O)c2ccccc2)C3)cc1` (stereo unspecified), for which the call was inactive.

With `COc1cccc(C(=O)NC2CC3CCCC(C2)N3CC(=O)Nc2ccc(N(C)C)cc2)c1` (stereo unspecified), the compound was called inactive.

On to `O=C(CN1C2CCCC1CC(NC(=O)c1ccccc1)C2)Nc1ccccc1` (stereo unspecified), for which the compound was classed as inactive.

As to `O=C(CN1C2CCCC1CC(NC(=O)c1ccccc1)C2)Nc1ccccc1C(F)(F)F` (stereo unspecified), the outcome was inactive.

For `COc1cc(C(=O)NC2CC3CCCC(C2)N3CC(=O)Nc2ccccc2)cc(OC)c1OC` (stereo unspecified), the outcome was inactive.
